Reference: PubChem BioAssay
A number with no mark means an inactive call. No rule for the calls is given here.

assay: compounds altering viability of human ES cells (AID 493140); conditions: human embryonic stem cell survival screen; active compounds read high;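 also: cells exposed to compounds for four days before counting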

| SMILES | survival |
| --- | --- |
| C=Cc1c(C)c2cc3nc(cc4[nH]c(cc5nc(cc1[nH]2)C(C)=C5CCC(=O)O)c(CCC(=O)OC)c4C)[C@@]1(C)C3=CC=C(C(=O)OC)C1C(=O)OC (stereo not given in full) (tested in a mixture with another compound) | 12.9 |
| CC/C=C\C/C=C\C/C=C\C/C=C\C/C=C\CCC(=O)O[C@H](COCCCCCCCCCCCCCCCC)COP(=O)([O-])OCC[N+](C)(C)C | 83.1 |
| CCCCC[C@H](O)/C=C/C=C/C=C/[C@H](O)C/C=C\CCCC(=O)O | 107 |
| CCCCCCCN[C@H]1CCC[C@@H]1CCCCCCC(=O)O | 114 |
| O=P(O)(O)C(O)c1ccc2ccccc2c1 (stereo not given) | 93.4 |
| CCCCC/C=C\C\C=C/C=C/C=C/[C@@H](O)[C@@H](O)CCCC(=O)O | 116 |
| O=c1[nH]c(=O)n([C@H]2C[C@@H](O)[C@@H](CO)O2)cc1C(F)(F)F | 0.583 |
| CCCCC[C@H](O)/C=C/[C@H]1OC(=O)C[C@H](O)[C@@H]1C/C=C\CCCC(=O)O | 110 |
| CC1O[C@@H](O[C@@H]2C(CO)O[C@@H](OCC3O[C@@H](OC(=O)C45CC[C@@H](C)[C@H](C)[C@H]4C4=CC[C@@H]6[C@@]7(C)C[C@@H](O)[C@H](O)[C@@](C)(CO)C7CC[C@@]6(C)[C@]4(C)CC5)C(O)[C@H](O)[C@@H]3O)C(O)[C@@H]2O)C(O)[C@@H](O)[C@H]1O (stereo not given in full) | 9.83 |
| CCCCC/C=C\C/C=C\C/C=C\CCCCCCC(=O)O[C@H](COCCCCCCCCCCCCCCCC)COP(=O)([O-])OCC[N+](C)(C)C | 71.5 |
